Data on 47 sequences can be found in article PMC7819943, “Rice protein-binding microarrays: a tool to detect cis-acting elements near promoter regions in rice”.

In all, about 68,000 sequences were measured (“fluorescence intensity (a.u.)”: median about 9,100, highest 2% from about 16,000 on). The sample holds the highest values, similar sequences and a random draw of the others, so the mix is not that of the screen.

Chain of OsWRKY34 (Q0JBA9 entry or part of it): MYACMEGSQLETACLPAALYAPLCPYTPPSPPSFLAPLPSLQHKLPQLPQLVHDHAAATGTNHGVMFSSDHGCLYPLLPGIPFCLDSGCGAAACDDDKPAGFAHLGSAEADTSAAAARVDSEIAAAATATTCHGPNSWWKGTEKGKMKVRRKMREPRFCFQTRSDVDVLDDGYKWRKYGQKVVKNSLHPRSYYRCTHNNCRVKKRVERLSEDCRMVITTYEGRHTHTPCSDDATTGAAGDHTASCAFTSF

The target of the experiment is OsWRKY34 (Oryza sativa, UniProt Q0JBA9 1-250). As to the kind of experiment: protein-binding microarray (RPBM); PBS, 2% BSA, 51.3 ng/ul salmon testes DNA, 50 uM zinc acetate, 200 nM TF, 25 C, 1 h; high values mean tight binding. The following applies: protein: recombinant; tags: N-terminal polyhistidine and DsRed monomer fusion (pET32a); label: CyDye5-dUTP incorporated in the synthesized complementary strand; 3' TTTTT single-stranded linker to array surface; dsDNA, one strand shown. A digest of the protocol:
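Polyhistidine-tagged DsRed fusions of transcription factors, joined at the N-terminus, were expressed in E. coli BL21-CodonPlus and isolated on Ni–NTA. They were incubated at 200 nM for 1 h at 25 °C on a custom Agilent array, double-stranded and BSA-blocked, in PBS with 2% BSA, salmon testes DNA and 50 µM zinc acetate. The binding signal is per-feature fluorescence intensity (arbitrary units) read on an Axon 4000B scanner after washing.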
Regarding “GGTTTGGTGGCGGAAAAGGTGGAGGCCTAGGTGGTGGTGGCGGAGTCACCTAGTGCAG”, the binding signal was 8660 fluorescence intensity (a.u.).

With “GCCCCGAGCGGGCCGAGCTCCCATCGTCTCATCGCCCCAACGGAGTCACCTAGTGCAG”, the binding signal is 11600 fluorescence intensity (a.u.).

As to “CGCGCCATCTCCATGTCATCGTCGTCGTCTGTGTCCCCTTCGGAGTCACCTAGTGCAG”, the binding signal is 10700 fluorescence intensity (a.u.).

As to “TGTGCCAGTTGTTAGTCATGATCTTCCTGATGTGTCATCCCGGAGTCACCTAGTGCAG”, the binding signal was 8080 fluorescence intensity (a.u.).

For the sequence “TGTGTTGGATCGGTTGGACGCGCTCACTCGGTTTGGTTTGCGGAGTCACCTAGTGCAG”, the binding signal was 9730 fluorescence intensity (a.u.).

With “GCCGCGGCGGAGCTCCCGTTTCCGTTGCCGTCTCCGGCGCCGGAGTCACCTAGTGCAG”, the binding signal is 11000 fluorescence intensity (a.u.).

Take “TCCCTCCCGTCTCGTCTCCGCTCATTGCGCCATCTCGCGCCGGAGTCACCTAGTGCAG”: the binding signal was 8660 fluorescence intensity (a.u.).

For “AGCTTCAACCTCTTGTAACTTTCCTTTGAGTATATCTCTCCGGAGTCACCTAGTGCAG”, the binding signal is 10200 fluorescence intensity (a.u.).

As for “CACCGTTAACTTTTTATTACGTATTTGACCATTTGTCTTACGGAGTCACCTAGTGCAG”, the binding signal was 10200 fluorescence intensity (a.u.).

In the case of “ATTTCTAAATATTTGACGTCGTTGACTTTTTTAAACATGTCGGAGTCACCTAGTGCAG”, the binding signal is 26800 fluorescence intensity (a.u.).

In the case of “GAGTAGTAAGTTATATCCCTCAACCATTTCACTTCACACACGGAGTCACCTAGTGCAG”, the binding signal is 9600 fluorescence intensity (a.u.).

In the case of “ACGTCTCCACCACCACCACCGGCCAAACGCCGACCTCATCCGGAGTCACCTAGTGCAG”, the binding signal was 9450 fluorescence intensity (a.u.).

On to “CCCTCTATAAATGGTTCCTATCACAACCACAAACACCACACGGAGTCACCTAGTGCAG”, for which the binding signal is 8240 fluorescence intensity (a.u.).

As to “ATCACCTTGCTCGATCGCCTCCGTTGTTTTGCACTAAATTCGGAGTCACCTAGTGCAG”, the binding signal was 8620 fluorescence intensity (a.u.).

Regarding “ATCTTTTCTCTTCTCGACTTCTCGTATGCCGCGTCCCGTCCGGAGTCACCTAGTGCAG”, the binding signal was 11100 fluorescence intensity (a.u.).

In the case of “GAGATGCGGCACGGTTGGCTTGTTGACTTTTTCCGGCCCGCGGAGTCACCTAGTGCAG”, the binding signal was 17500 fluorescence intensity (a.u.).

Regarding “ATTCGATTTTCTTGCACCTAAACACATGCAACCCATCATTCGGAGTCACCTAGTGCAG”, the binding signal is 10100 fluorescence intensity (a.u.).

With “CCTTCTTTCCCTTTTCCCATCTGGCAAGATTTTTCTTATTCGGAGTCACCTAGTGCAG”, the binding signal is 9610 fluorescence intensity (a.u.).

For the sequence “AGTGTCTTTGACTTTTTGTTTGTAACGTTTGACCATTCGTCGGAGTCACCTAGTGCAG”, the binding signal is 21900 fluorescence intensity (a.u.).

Take “GCCTCTGCCAGCCGACGGCCGTTCGGCCCTCCGCGCACGCCGGAGTCACCTAGTGCAG”: the binding signal is 8320 fluorescence intensity (a.u.).

As for “AATGGTCAAACGTTGGATAAAAAGTCAACGGCGTCATACACGGAGTCACCTAGTGCAG”, the binding signal was 14700 fluorescence intensity (a.u.).

As to “TCGTTAACTTTTTAATAAACGTTTGACCTTTCGTCTTATTCGGAGTCACCTAGTGCAG”, the binding signal is 10200 fluorescence intensity (a.u.).

Regarding “TCTTTTGTCACATCTTTATAATATTGCCCATGGCACATACCGGAGTCACCTAGTGCAG”, the binding signal was 8490 fluorescence intensity (a.u.).

For the sequence “TTGACGCCGTTGACTTTTTAAAAAATATTTGACCGTTCTTCGGAGTCACCTAGTGCAG”, the binding signal is 37100 fluorescence intensity (a.u.).

For the sequence “TTGCAAATGCAACCCTATTATGCCATCCTTTGTTATCCTGCGGAGTCACCTAGTGCAG”, the binding signal is 9550 fluorescence intensity (a.u.).

Consider “CTTCCCATGGCTTTTACTCTCCACTCGAAATCTCGTAACACGGAGTCACCTAGTGCAG”, for which the binding signal is 11100 fluorescence intensity (a.u.).

Take “GACGCCGTTAACTTTTTCTCACATGTTTAACCATTCGTCTCGGAGTCACCTAGTGCAG”: the binding signal is 12700 fluorescence intensity (a.u.).

Regarding “CTTCGTTTTTTAATAGATGACGCCGTTGACTTTTTCTCACCGGAGTCACCTAGTGCAG”, the binding signal is 22000 fluorescence intensity (a.u.).

Turning to “ATTGCAGCCTTCGCCTCCTTTCCTTCAGGTACACATATTGCGGAGTCACCTAGTGCAG”, the binding signal was 9850 fluorescence intensity (a.u.).

For “TTATTTTTCGTTCCTTCTTTTTTTCTCTCTCACTTTTCTCCGGAGTCACCTAGTGCAG”, the binding signal was 11300 fluorescence intensity (a.u.).

As to “GGAGGTGGAGGCGGCGGAGGAGGTGGTGGTGGAGGTGGAGCGGAGTCACCTAGTGCAG”, the binding signal was 17900 fluorescence intensity (a.u.).

“TACATGTCTTAGAGCTACACATCTCTGATTTTTTTTTACACGGAGTCACCTAGTGCAG”: the binding signal is 8950 fluorescence intensity (a.u.).

Consider “TAGGGTTTGGATGGATAGGGTATATGAGGGTAATTTAGGCCGGAGTCACCTAGTGCAG”, for which the binding signal was 8450 fluorescence intensity (a.u.).

As to “TCTACAAACTTGGTCAAACTTAAAACAGTTTGACTTTGACCGGAGTCACCTAGTGCAG”, the binding signal was 14600 fluorescence intensity (a.u.).

“AATTTTGTATATTCGTTTGCACGTTTTTAAAACTCCTAAACGGAGTCACCTAGTGCAG”: the binding signal is 65500 fluorescence intensity (a.u.).

For the sequence “GGGAGCGGGTGGGAGTGGCCGGCGCGGAGGACGACGGCGGCGGAGTCACCTAGTGCAG”, the binding signal was 8280 fluorescence intensity (a.u.).

On to “TCGTGCGTGCGTGAGGGAGGTCGTGGTGGTGGTGGTGGTGCGGAGTCACCTAGTGCAG”, for which the binding signal was 9020 fluorescence intensity (a.u.).

In the case of “TACTAATTTCCTTCGCACATCCAGCAATCAGATATCCTGACGGAGTCACCTAGTGCAG”, the binding signal was 9760 fluorescence intensity (a.u.).

As for “AGGTAGTCAAGGTGGACTTATTCCTTTTGTTTCTTCCATTCGGAGTCACCTAGTGCAG”, the binding signal was 8900 fluorescence intensity (a.u.).

Consider “TTTGGGGTTCAGCGGGCATTTGTTTTGATTGTTTCTTATTCGGAGTCACCTAGTGCAG”, for which the binding signal is 23400 fluorescence intensity (a.u.).

Consider “TGTTGATTTTTTAAAATATGTTTGACCGTTCGTCTTATTCCGGAGTCACCTAGTGCAG”, for which the binding signal is 10700 fluorescence intensity (a.u.).

As for “TTACCATGGTGCATTTACGGCTGTGATCGCTTTGTTGTACCGGAGTCACCTAGTGCAG”, the binding signal was 9370 fluorescence intensity (a.u.).

For the sequence “ATAGTCATTTATTTTGTGCTCTCGTATTTTTTTTCTGTTTCGGAGTCACCTAGTGCAG”, the binding signal was 9540 fluorescence intensity (a.u.).

As to “CGTTGACTTTTTTAAATATATAATTATTAATTTTTTTTCTCGGAGTCACCTAGTGCAG”, the binding signal is 23900 fluorescence intensity (a.u.).

In the case of “CATGCGGGGCGCGGGCGGCGGTGCAGGGCGGGGTGCGGCCCGGAGTCACCTAGTGCAG”, the binding signal is 8730 fluorescence intensity (a.u.).

For the sequence “AATCTCCATCTTCTTGCTCGTACAACGTAAATACTCGTCTCGGAGTCACCTAGTGCAG”, the binding signal was 8830 fluorescence intensity (a.u.).

“CGTGGGGTGGGATCGGAAGCAGTGGAGTTGTTTTTATTATCGGAGTCACCTAGTGCAG”: the binding signal was 16500 fluorescence intensity (a.u.).
